± gives the standard deviation.
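Note: 1 nM active piRISC with 0.1 nM target library at 33 °C single turnover.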

In the assay the test system is MILI (PIWIL2) piRISC loaded with piRNA #1 (26 nt). Kind of assay: pre-steady-state target cleavage rate (min^-1); guide: piRNA #1 5'p-UGAGGUAGUAGGUUGUAUAGUAUCCA; MIWI and MILI are mouse PIWI proteins and EfPiwi is from a freshwater sponge; tags in brackets are library labels; higher = faster piRNA-guided slicing of the target. The following applies: auxiliary factor: 500 nM mouse GTSF1. In outline:
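The pre-steady-state cleavage rate was calculated from a burst-and-steady-state fit. Data came from Cleave-'n-Seq, in which […] transcribed, DNA-blocked target RNA library was mixed with 1 nM active affinity-purified piRISC carrying one synthetic guide, with or without 500 nM GTSF1 partner protein, in HEPES–potassium acetate buffer at 33 °C for 0–8 or 0–960 min. Uncleaved targets were sequenced and normalised to depth and to weakly complementary targets, three trials were pooled, and k3 was capped at 0.0001 min^-1.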
On to “GGAGACCUAUGAUAACAACCUACUACCUCG [g2:g16:cont:t1G]”, for which the “pre-steady-state target cleavage rate” value stood at 0.00536 ± 0.0027.

Consider GGAGACCAUAGUAUACAACCUAGUACCUCA, for which the “pre-steady-state target cleavage rate” value turned out to be 0.0677 ± 0.011.

Consider GGAGACCUAUGAUAUGAACCUGCUACCUCA, for which the “pre-steady-state target cleavage rate” value was less than 0.0001.

For the sequence GGAGACGAUAGUAUACAACCUACUAGCUCA, the “pre-steady-state target cleavage rate” value amounted to 0.0976 ± 0.021.

Take GGAGACCUAUGUAAACAACCUACUACGUCA: the “pre-steady-state target cleavage rate” value stood at 0.00279 ± 0.0027.

GGAGACCUAUGAUAUGUAGGAACUACCUCA: the “pre-steady-state target cleavage rate” value was less than 0.0001.

As to GGAGACCUAUGAAGACAACCUACUACCUCA, the “pre-steady-state target cleavage rate” value was 0.00824 ± 0.0032.

On to GGAGACCUUAUUAUACAACCUACUACCUCA, for which the “pre-steady-state target cleavage rate” value was determined as 0.14 ± 0.011.

With GGAGACCAUACUAUACAACCUAUACCUCA, the “pre-steady-state target cleavage rate” value was determined as 0.016 ± 0.0051.

Consider GGAGACCUAUGAUUACAACCUACUAACCUCA, for which the “pre-steady-state target cleavage rate” value came out at 0.0091 ± 0.0025.

As to GGAGACCAUACAAUACAACCUACUACGUCA, the “pre-steady-state target cleavage rate” value stood at 0.0912 ± 0.014.

For GGAGACCUAACUUUACUACCUACUACCUCA, the “pre-steady-state target cleavage rate” value is 0.0581 ± 0.013.

As to GGAGACCUAACUAUACAACCUACUAGCCUCA, the “pre-steady-state target cleavage rate” value came to 0.186 ± 0.035.

Take GGAGAGCAUACUAUAGAACCUACUACCUCA: the “pre-steady-state target cleavage rate” value is 0.142 ± 0.012.

As for GGAGACCUAACUAUACAACCUAGCUACCUCA, the “pre-steady-state target cleavage rate” value stood at 0.0209 ± 0.008.

For the sequence GGAGACGAUUCUAAACAACCUACUACCUCA, the “pre-steady-state target cleavage rate” value was found to be 0.168 ± 0.012.

Consider GGAGACCUAUCUAUACAACUUACUACCUCA, for which the “pre-steady-state target cleavage rate” value was determined as 0.0156 ± 0.0023.

In the case of GGAGACCUAUGUAUACAACGUACUACCACA, the “pre-steady-state target cleavage rate” value came to 0.00942 ± 0.003.

For the sequence GGAGACCUAUGUAUACUACCUACUAGCUCA, the “pre-steady-state target cleavage rate” value amounted to 0.0108 ± 0.0031.

Regarding GGAGACCUUUCUAUACAACCUACUACCACA, the “pre-steady-state target cleavage rate” value was 0.152 ± 0.018.

Regarding GGAGACCUAACUUACAACCUACUACCUCA, the “pre-steady-state target cleavage rate” value came to 0.0068 ± 0.0056.

With GGAGACCAUACUAUACUACCUACUACCUCA, the “pre-steady-state target cleavage rate” value was determined as 0.158 ± 0.017.

GGAGACCUAUGAAUACAUCCUACUACGUCA: the “pre-steady-state target cleavage rate” value stood at 0.00336 ± 0.0019.

As to GGAGACCUAACUUUACAAGCUACUACCUCA, the “pre-steady-state target cleavage rate” value stood at 0.135 ± 0.025.

In the case of GGAGACCUAUCUUUACAACCUUCUACCUCA, the “pre-steady-state target cleavage rate” value was 0.00489 ± 0.0025.

As to GGAGAGGAUUCUAUACUACCUACUACCUCA, the “pre-steady-state target cleavage rate” value came out at 0.161 ± 0.0097.

Consider GGAGACCUAUGAUAUGUACCUACAAGCUCA, for which the “pre-steady-state target cleavage rate” value was less than 0.0001.

As for GGAGACCUUACUAAACAACCUUCUACCUCA, the “pre-steady-state target cleavage rate” value came to 0.00652 ± 0.0027.

As to GGAGACCUAUGAUAUGUACCUACUAGCACA, the “pre-steady-state target cleavage rate” value was less than 0.0001.

In the case of GGAGACCUAUGAUUACAACCUACUACCUUA, the “pre-steady-state target cleavage rate” value worked out at 0.00425 ± 0.0023.

Consider GGAGAGGAUUCUAUACAACCUACUACCUGA, for which the “pre-steady-state target cleavage rate” value came to 0.0768 ± 0.011.

With GGAGACCUUACUAUUCAACCUACUUCCUCA, the “pre-steady-state target cleavage rate” value was determined as 0.0623 ± 0.013.

Turning to GGAGAGGAUACUAUAGAACCUACAACCUCA, the “pre-steady-state target cleavage rate” value came out at 0.00427 ± 0.0024.

With GGAGACCUAUGAUAACAACCUACAACCUCA, the “pre-steady-state target cleavage rate” value came out at 0.00456 ± 0.0024.

As to GGAGACCUUACAAAACAACCUACUACCUCA, the “pre-steady-state target cleavage rate” value was 0.00897 ± 0.0036.

For GGAGACCUAUCUAUACAAGGAACUACCUCA, the “pre-steady-state target cleavage rate” value was found to be 0.0048 ± 0.002.

In the case of GGAGACCUAUGAUAUCAACCUACGUACCUCA, the “pre-steady-state target cleavage rate” value was found to be 0.00296 ± 0.0024.

As to GGAGACCUAACUUUACAACCUACUUCCUCA, the “pre-steady-state target cleavage rate” value came out at 0.0099 ± 0.0053.

With GGAGACCUAUGAAUACAAGCUACUACCACA, the “pre-steady-state target cleavage rate” value worked out at 0.0366 ± 0.0055.

GGAGUGGAACUAUACAACCUACUACCUCA: the “pre-steady-state target cleavage rate” value came out at 0.159 ± 0.011.

The values above are taken from the supplement of paper PMC10338343.
